“And” between values parts separate entries of the source, which are not always exact repeats. Equal values may be shown once. Inconclusive results are not listed. More than one record can exist for a structure, and the calls need not agree. The source made the active and inactive calls. Calls follow the shape of the dose curve; as a rule, active = well fitted inhibition curve with a large enough effect; inconclusive = small, poorly fitted or top-dose-only effect; inactive = flat fitted curve, though single readings scatter.
The molecules below were run on UISO (assay: qHTS assay to identify novel small-molecules to repurpose for Merkel cell carcinoma treatment (AID 1296009; also: nearly all actives have a fitted effect of over 60% in size)). Settings: MCC and control cell lines, CellTiter-Glo viability, 72 h; series mostly up to 46 µM; activity change, negative = cytotoxicity: at the top concentration.
In short: (§1)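 Cells exposed to NPC (8-point) and MIPE (11-point) compound dilutions for 72 hr at 37 degree celsius; viability read by CellTiter-Glo luminescence, normalized to no-cell and DMSO in-plate controls.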
% is scaled to controls: 0 for no effect and ±100 for the full control effect; potency is read from the fitted curve at half-maximal effect.

| Compound | Potency | activity change, negative = cytotoxicity |
| --- | --- | --- |
| NCCCC(N)(C(=O)O)C(F)F (stereo unspecified) | inactive |  |
| Cc1cccc(-c2[nH]c(C(C)(C)C)nc2-c2ccc3nccnc3c2)n1 | 2960 nM (active) |  |
| O=C(O)[C@@H](c1ccc(OCc2ccc3ccccc3n2)cc1)C1CCCC1 |  | 1.2% (inactive) |
| NC(=O)c1ccc(-c2nc(-c3ccc4c(c3)OCCO4)c(-c3ccccn3)[nH]2)cc1 |  | -1.66% (inactive) |
| COc1c(Cl)cc2c([nH]c3cnccc32)c1NC(=O)c1cccnc1C |  | 2.49% (inactive) |
| CCCc1nn(C)c2c(=O)[nH]c(-c3cc(S(=O)(=O)N4CCN(C)CC4)ccc3OCC)nc12 | inactive |  |
| CN(C)c1ccc(C2Nc3ccc4ccccc4c3C3=C2C(=O)CC(C)(C)C3)cc1Br (stereo unspecified) |  | -1.24% (inactive) |
| CCN(c1ccccc1)c1cc(NC)[n+](C)c(C)n1 |  | 6.63% (inactive) |
| Fc1ccc(Cl)cc1-c1nc(Nc2ccncc2)c2nccnc2n1 |  | 2.91% (inactive) |
| Cc1ccc(N(CC2=NCCN2)c2cccc(O)c2)cc1 | inactive |  |
| Nc1ccc(S(=O)(=O)Nc2ccnn2-c2ccccc2)cc1 | inactive |  |
| CCOC(=O)N[C@@H]1CC[C@@H]2[C@@H](C1)C[C@H]1C(=O)O[C@H](C)[C@H]1[C@@H]2C=Cc1ccc(-c2cccc(F)c2)cn1 |  | -6.26% (inactive) |
| Cc1cc(C=c2sc3nc4ccccc4n3c2=O)c(C)n1-c1ccccc1 |  | -1.94% (inactive) |
| Nc1cccc(S(=O)(=O)N2CCCN(S(=O)(=O)c3ccc4c(c3)OCCO4)CC2)c1 |  | -3.82% (inactive) |
| c1ccc([C@H]2CN3CCSC3=N2)cc1 | inactive |  |
| COCCNCCCn1c(C(=O)CF)c(-c2ccc(C)cc2)c2c(N)ncnc21 |  | -28% (inactive) |
| Cc1cn[nH]c1 | inactive and 2.96 µM (active) |  |

| Compound | Potency | activity change, negative = cytotoxicity |
| --- | --- | --- |
| NC(=O)c1cnccn1 | inactive |  |
| CCCCCCCc1ccc(CCc2cccc(O)c2C(=O)O)cc1 |  | 12.1% (inactive) |
| Cn1cc(-c2ccc3nnc(C(F)(F)c4ccc5ncccc5c4)n3n2)cn1 |  | -13.4% (inactive) |
| COc1ccc2nc(S(=O)Cc3ncc(C)c(OC)c3C)[nH]c2c1 (stereo unspecified) |  | -16.8% (inactive) |
| OC(CN1CCC(Cc2ccc(F)cc2)CC1)c1ccc(Cl)cc1 (stereo unspecified) |  | 7.42% (inactive) |
| CC[C@@H](C)[C@H](NC(=O)[C@H](CC1CCCCC1)NC(=O)c1ccno1)C(=O)N1CCC2(CCc3ccccc32)CC1 |  | -6.09% (inactive) |
| NNCCc1ccccc1 | inactive |  |
| Cc1ccccc1C(OCCN(C)C)c1ccccc1 (stereo unspecified) | inactive |  |
| O=C(C1CC1)N1CC[C@@H](Cn2c(-c3ccc(-c4ccc5occc5c4)cc3)nc3cnccc32)C1 |  | -3.44% (inactive) |
| CCC(C)n1ncn(-c2ccc(N3CCN(c4ccc(OC[C@H]5CO[C@](Cn6cncn6)(c6ccc(Cl)cc6Cl)O5)cc4)CC3)cc2)c1=O (stereo partly specified) | inactive |  |
| CC(C)(C)OC(=O)CN(Cc1ccc(Cl)cc1)Cc1ccc([N+](=O)[O-])s1 |  | -19.3% (inactive) |
| Nc1ncnc2nc(-c3ccc(N4CCOCC4)nc3)cc(-c3cccc(Br)c3)c12 |  | -5.24% (inactive) |
| NC(=O)c1ccc(I)c([N+](=O)[O-])c1 |  | 4.77% (inactive) |
| C[C@]12CC[C@H](O)CC1=CC[C@@H]1[C@H]2CC[C@]2(C)C(c3cccnc3)=CC[C@H]12 |  | -2.17% [at 16.1 µM] (inactive) |
| CC(C)OC(=O)C1=CN(C(=O)c2ccc(F)c(F)c2)CC(C)(C)c2c1[nH]c1ccccc21 |  | -8.3% (inactive) |
| OCCn1cc(-c2cnc3nnn(Cc4ccc5ncccc5c4)c3n2)cn1 |  | -26.4% (inactive) |

The molecules below were run on WaGa in the same assay as above. Settings: MCC and control cell lines, CellTiter-Glo viability, 72 h; series mostly up to 46 µM; activity change, negative = cytotoxicity: at the top concentration.
In short: as §1

| Compound | Potency | activity change, negative = cytotoxicity |
| --- | --- | --- |
| NCCCC(N)(C(=O)O)C(F)F (stereo unspecified) | inactive |  |
| Cc1cccc(-c2[nH]c(C(C)(C)C)nc2-c2ccc3nccnc3c2)n1 | 2640 nM (active) |  |
| O=C(O)[C@@H](c1ccc(OCc2ccc3ccccc3n2)cc1)C1CCCC1 |  | -0.68% (inactive) |
| NC(=O)c1ccc(-c2nc(-c3ccc4c(c3)OCCO4)c(-c3ccccn3)[nH]2)cc1 |  | -0.796% (inactive) |
| COc1c(Cl)cc2c([nH]c3cnccc32)c1NC(=O)c1cccnc1C |  | -2.85% (inactive) |
| CCCc1nn(C)c2c(=O)[nH]c(-c3cc(S(=O)(=O)N4CCN(C)CC4)ccc3OCC)nc12 | inactive |  |
| CN(C)c1ccc(C2Nc3ccc4ccccc4c3C3=C2C(=O)CC(C)(C)C3)cc1Br (stereo unspecified) |  | 1.65% (inactive) |
| CCN(c1ccccc1)c1cc(NC)[n+](C)c(C)n1 |  | -1.94% (inactive) |
| Fc1ccc(Cl)cc1-c1nc(Nc2ccncc2)c2nccnc2n1 |  | 3.13% (inactive) |
| Cc1ccc(N(CC2=NCCN2)c2cccc(O)c2)cc1 |  | -5.64% (inactive) |
| Nc1ccc(S(=O)(=O)Nc2ccnn2-c2ccccc2)cc1 | inactive |  |
| CCOC(=O)N[C@@H]1CC[C@@H]2[C@@H](C1)C[C@H]1C(=O)O[C@H](C)[C@H]1[C@@H]2C=Cc1ccc(-c2cccc(F)c2)cn1 |  | -14.6% (inactive) |
| Cc1cc(C=c2sc3nc4ccccc4n3c2=O)c(C)n1-c1ccccc1 |  | -4.11% (inactive) |
| Nc1cccc(S(=O)(=O)N2CCCN(S(=O)(=O)c3ccc4c(c3)OCCO4)CC2)c1 |  | -9.32% (inactive) |
| c1ccc([C@H]2CN3CCSC3=N2)cc1 | inactive |  |
| COCCNCCCn1c(C(=O)CF)c(-c2ccc(C)cc2)c2c(N)ncnc21 |  | -7.9% (inactive) |
| Cc1cn[nH]c1 | inactive and 1.87 µM (active) |  |

| Compound | Potency | activity change, negative = cytotoxicity |
| --- | --- | --- |
| NC(=O)c1cnccn1 | inactive |  |
| CCCCCCCc1ccc(CCc2cccc(O)c2C(=O)O)cc1 |  | -2.41% (inactive) |
| Cn1cc(-c2ccc3nnc(C(F)(F)c4ccc5ncccc5c4)n3n2)cn1 |  | -10.8% (inactive) |
| COc1ccc2nc(S(=O)Cc3ncc(C)c(OC)c3C)[nH]c2c1 (stereo unspecified) |  | -9.87% (inactive) |
| OC(CN1CCC(Cc2ccc(F)cc2)CC1)c1ccc(Cl)cc1 (stereo unspecified) | inactive |  |
| CC[C@@H](C)[C@H](NC(=O)[C@H](CC1CCCCC1)NC(=O)c1ccno1)C(=O)N1CCC2(CCc3ccccc32)CC1 |  | -14.5% (inactive) |
| NNCCc1ccccc1 |  | -2.64% (inactive) |
| Cc1ccccc1C(OCCN(C)C)c1ccccc1 (stereo unspecified) |  | 5.58% (inactive) |
| O=C(C1CC1)N1CC[C@@H](Cn2c(-c3ccc(-c4ccc5occc5c4)cc3)nc3cnccc32)C1 |  | -9.82% (inactive) |
| CCC(C)n1ncn(-c2ccc(N3CCN(c4ccc(OC[C@H]5CO[C@](Cn6cncn6)(c6ccc(Cl)cc6Cl)O5)cc4)CC3)cc2)c1=O (stereo partly specified) | inactive |  |
| CC(C)(C)OC(=O)CN(Cc1ccc(Cl)cc1)Cc1ccc([N+](=O)[O-])s1 |  | -20.8% (inactive) |
| Nc1ncnc2nc(-c3ccc(N4CCOCC4)nc3)cc(-c3cccc(Br)c3)c12 |  | -0.768% (inactive) |
| NC(=O)c1ccc(I)c([N+](=O)[O-])c1 |  | -18.4% (inactive) |
| C[C@]12CC[C@H](O)CC1=CC[C@@H]1[C@H]2CC[C@]2(C)C(c3cccnc3)=CC[C@H]12 |  | -3.12% [at 16.1 µM] (inactive) |
| CC(C)OC(=O)C1=CN(C(=O)c2ccc(F)c(F)c2)CC(C)(C)c2c1[nH]c1ccccc21 |  | -1.69% (inactive) |
| OCCn1cc(-c2cnc3nnn(Cc4ccc5ncccc5c4)c3n2)cn1 |  | -2.8% (inactive) |

— PubChem BioAssay (NCATS)
